The text below walks through data of PubChem BioAssay (NCI).

Compounds without any hit were thinned out: in the full panel of roughly 79,000, 15% have a hit. Values without a mark were called inactive. Activity calls are given as the source filed them. Rule as the data show it: active = growth inhibition above about 70%; inactive = the rest.

The first test can be described thus: NCI Yeast Anticancer Drug Screen. Data for the cln2 rad14 strain (AID 165).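 Also: 0% = growth equal to vehicle treated cultures.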 The note with it: S. cerevisiae cln2 rad14 strain, at 50.0 µM (retest, dose inferred, filed as 5.0), stronger effect = higher value. The method in brief:
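Each compound was tested on cln2 rad14 yeast. Inhibition of growth was calculated against vehicle-exposed controls.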
For the molecule `CC1CCN(CCOC(=O)C(c2ccccc2)C2C=CCCC2)C1C` (stereo not given), the growth inhibition was 53%.

Regarding `CC(CCCN(C)Cc1ccccc1)Nc1ccnc2cc(Cl)ccc12` (stereo not given), the growth inhibition is 99% (active).

In the case of `O=C(/C(Cl)=N/O)c1ccccc1`, the growth inhibition was 99% (active).

For `CN(C)C1C[C@@H](O[Si](C)(C)C(C)(C)C)C=C1S(=O)(=O)c1ccccc1` (stereo not given in full), the growth inhibition is 99% (active).

For the molecule `Nc1nnc(Cc2ccc(Br)cc2)o1`, the growth inhibition was -2%.

As for `CSc1nc(C)cc(SCc2ccc(Cl)cc2Cl)n1`, the growth inhibition was -1%.

Take `CC[N](CC)[Ge]([CH2]C)[CH2]C.CC[N](CC)[Ge]([CH2]C)[CH2]C`: the growth inhibition was 98% (active).

On to `Cc1c(-c2ccccc2)ccnc1/C=N/NC(=S)Nc1ccc(N(C)C)cc1`, for which the growth inhibition was 91% (active).

With `Cc1cc(C)nc(NS(=O)(=O)c2ccc(Nc3c4ccccc4nc4c(C(=O)NC(CO)(CO)CO)cccc34)cc2)n1`, the growth inhibition was -2%.

For the molecule `CCCC(CCC)NCCOC(=O)C(CC)c1ccccc1` (stereo not given), the growth inhibition is 62%.

Consider `OCCc1ccc(-n2cnc3c(Nc4ccc(Cl)cc4)ncnc32)cc1`, for which the growth inhibition was 94% (active).

Take `Cc1cccc(N2C(=O)c3ccccc3C2(c2ccccc2)N2CCCCC2)c1` (stereo not given): the growth inhibition was -2%.

For `CCCCN(CCO)CCNc1ccc(C)c2sc3ccccc3c(=O)c12`, the growth inhibition was 99% (active).

In the case of `Cc1ccc(C)c(C(=O)CCN)c1`, the growth inhibition is 2%.

For `O=C1C(C(O)(C(F)(F)Cl)C(F)(F)Cl)CCCC1C(O)(C(F)(F)Cl)C(F)(F)Cl` (stereo not given), the growth inhibition is 100% (active).

`CC(C)c1cc2c(cc1O)C(O)C1(O)CCCC(C)(C)[C@H]1CC2` (stereo not given in full): the growth inhibition was 99% (active).

On to `CN(C)[C@@H]1C(=O)C(C(=O)NCNc2nc3n[nH]nc3c(=O)[nH]2)=C(O)[C@@]2(O)C(=O)C3=C(O)c4c(O)cccc4[C@@](C)(O)[C@H]3C[C@@H]12`, for which the growth inhibition is -8%.

`CCOC(=O)c1csc(=S)[nH]1`: the growth inhibition is 46%.

Consider `CC(=O)[O-].O=C(N/N=C/c1ccccc1[O-])c1ccccc1.[Zn+2]`, for which the growth inhibition is 32%.

With `Clc1ccc(C(CCOc2ccccc2Br)Cn2ccnc2)c(Cl)c1` (stereo not given), the growth inhibition was 99% (active).

As for `CCCC(C)C/C(C)=C\C(C)(C)C1CC(=O)N(CC)C1=O` (stereo not given), the growth inhibition was 92% (active).

Consider `CSC(SC)=C1C(=O)NC(Cc2ccccc2)C1=O` (stereo not given), for which the growth inhibition is 24%.

Turning to `CCCCCCSc1nc2ccc(N=Cc3ccccc3O)cc2s1`, the growth inhibition was 65%.

With `Cc1cc(C(=O)O)c(C)c2c1sc1ccccc12`, the growth inhibition was 81% (active).

In the case of `O=C(Nc1ccc(Cl)cc1)Nc1nnc2nc(C(C(=O)/C=C/c3ccccc3)c3nc4nnc(NC(=O)Nc5ccc(Cl)cc5)n4[nH]c3=O)c(=O)[nH]n12`, the growth inhibition was 2%.

Consider `O=c1c(SSc2coc3ccccc3c2=O)coc2ccccc12`, for which the growth inhibition was 94% (active).

As for `C[n+]1c(/C=C/c2ccc(N3CCCC3)cc2)sc2ccccc21`, the growth inhibition is 98% (active).

On to `CCC(C(c1ccc(Cl)cc1)c1ccc(Cl)c(Cl)c1)[N+](=O)[O-]` (stereo not given), for which the growth inhibition was 30%.

`O=C1OC(C2OC(=O)C(=O)C2C(=O)c2ccc([N+](=O)[O-])cc2)C(C(=O)c2ccc([N+](=O)[O-])cc2)C1=O` (stereo not given): the growth inhibition was 22%.

On to `O=[N+]([O-])c1ccc(O)c(C2CCCCC2)c1`, for which the growth inhibition is 99% (active).

Regarding `O=C1c2ccccc2C(=O)N1/N=C\c1ccccc1[N+](=O)[O-]`, the growth inhibition was 32%.

With `CC(C)(C)C(=O)CC(=O)C(F)(F)C(F)(F)C(F)(F)F.CC(C)(C)C(=O)CC(=O)C(F)(F)C(F)(F)C(F)(F)F.CC(C)(C)C(=O)CC(=O)C(F)(F)C(F)(F)C(F)(F)F.[Gd]`, the growth inhibition was 87% (active).

As to `Oc1ccc(N=Nc2ccccc2)cc1`, the growth inhibition was 98% (active).

Regarding `Cc1cc(NC(=S)SCc2ccc(F)cc2)ccc1Br`, the growth inhibition was 99% (active).

Take `OC(CN1CCc2ccccc2C1)c1ccc2ccccc2c1` (stereo not given): the growth inhibition was 58%.

Consider `O=C1C=C/C(=C(/c2ccc(O)c(O)c2)c2ccccc2S(=O)(=O)O)C=C1O`, for which the growth inhibition is -2%.

On to `Cc1cc(N)c2cc(NC(=O)Nc3ccc4nc(C)cc(N)c4c3)ccc2n1`, for which the growth inhibition is 100% (active).

For the molecule `CC(=O)N/N=C1/CC[C@@]2(C)C(=CC[C@H]3C4CCC(C(C)CCCC(C)C)[C@@]4(C)CCC32)C1(C)C` (stereo not given in full), the growth inhibition is 74% (active).

Take `Cc1ncn(-c2ccccc2O)c1C`: the growth inhibition is -8%.

For the molecule `Oc1ccc(-c2nnc(-c3ccccc3)nn2)cc1`, the growth inhibition was -66%.

The same test, now with this note: S. cerevisiae cln2 rad14 strain, at 50.0 µM, stronger effect = higher value.
Consider `CC1CCN(CCOC(=O)C(c2ccccc2)C2C=CCCC2)C1C` (stereo not given), for which the growth inhibition is 86.9% (active).

On to `CC(CCCN(C)Cc1ccccc1)Nc1ccnc2cc(Cl)ccc12` (stereo not given), for which the growth inhibition is 99.4% (active).

`O=C(/C(Cl)=N/O)c1ccccc1`: the growth inhibition is 58%.

Turning to `CN(C)C1C[C@@H](O[Si](C)(C)C(C)(C)C)C=C1S(=O)(=O)c1ccccc1` (stereo not given in full), the growth inhibition is 33.5%.

For `Nc1nnc(Cc2ccc(Br)cc2)o1`, the growth inhibition was 71.5% (active).

On to `CSc1nc(C)cc(SCc2ccc(Cl)cc2Cl)n1`, for which the growth inhibition is -36.7%.

With `CC[N](CC)[Ge]([CH2]C)[CH2]C.CC[N](CC)[Ge]([CH2]C)[CH2]C`, the growth inhibition is 37.1%.

As to `Cc1c(-c2ccccc2)ccnc1/C=N/NC(=S)Nc1ccc(N(C)C)cc1`, the growth inhibition is 60.6%.

`Cc1cc(C)nc(NS(=O)(=O)c2ccc(Nc3c4ccccc4nc4c(C(=O)NC(CO)(CO)CO)cccc34)cc2)n1`: the growth inhibition was 42.4%.

With `CCCC(CCC)NCCOC(=O)C(CC)c1ccccc1` (stereo not given), the growth inhibition was 55.9%.

In the case of `OCCc1ccc(-n2cnc3c(Nc4ccc(Cl)cc4)ncnc32)cc1`, the growth inhibition was 17.8%.

For `Cc1cccc(N2C(=O)c3ccccc3C2(c2ccccc2)N2CCCCC2)c1` (stereo not given), the growth inhibition was 75.3% (active).

Take `CCCCN(CCO)CCNc1ccc(C)c2sc3ccccc3c(=O)c12`: the growth inhibition is 99.7% (active).

For `Cc1ccc(C)c(C(=O)CCN)c1`, the growth inhibition is 84.8% (active).

Turning to `O=C1C(C(O)(C(F)(F)Cl)C(F)(F)Cl)CCCC1C(O)(C(F)(F)Cl)C(F)(F)Cl` (stereo not given), the growth inhibition was 99.3% (active).

Regarding `CC(C)c1cc2c(cc1O)C(O)C1(O)CCCC(C)(C)[C@H]1CC2` (stereo not given in full), the growth inhibition was 91.6% (active).

Consider `CN(C)[C@@H]1C(=O)C(C(=O)NCNc2nc3n[nH]nc3c(=O)[nH]2)=C(O)[C@@]2(O)C(=O)C3=C(O)c4c(O)cccc4[C@@](C)(O)[C@H]3C[C@@H]12`, for which the growth inhibition was 11.6%.

On to `CCOC(=O)c1csc(=S)[nH]1`, for which the growth inhibition is -12.1%.

Take `CC(=O)[O-].O=C(N/N=C/c1ccccc1[O-])c1ccccc1.[Zn+2]`: the growth inhibition was -16.9%.

As for `Clc1ccc(C(CCOc2ccccc2Br)Cn2ccnc2)c(Cl)c1` (stereo not given), the growth inhibition is 97% (active).

Turning to `CCCC(C)C/C(C)=C\C(C)(C)C1CC(=O)N(CC)C1=O` (stereo not given), the growth inhibition was 83.8% (active).

On to `CSC(SC)=C1C(=O)NC(Cc2ccccc2)C1=O` (stereo not given), for which the growth inhibition is 37.5%.

`CCCCCCSc1nc2ccc(N=Cc3ccccc3O)cc2s1`: the growth inhibition was 48%.

Take `Cc1cc(C(=O)O)c(C)c2c1sc1ccccc12`: the growth inhibition was 42%.

Regarding `O=C(Nc1ccc(Cl)cc1)Nc1nnc2nc(C(C(=O)/C=C/c3ccccc3)c3nc4nnc(NC(=O)Nc5ccc(Cl)cc5)n4[nH]c3=O)c(=O)[nH]n12`, the growth inhibition was 28.6%.

As for `O=c1c(SSc2coc3ccccc3c2=O)coc2ccccc12`, the growth inhibition is 91.3% (active).

For `C[n+]1c(/C=C/c2ccc(N3CCCC3)cc2)sc2ccccc21`, the growth inhibition is 98.8% (active).

Take `CCC(C(c1ccc(Cl)cc1)c1ccc(Cl)c(Cl)c1)[N+](=O)[O-]` (stereo not given): the growth inhibition was 34%.

Regarding `O=C1OC(C2OC(=O)C(=O)C2C(=O)c2ccc([N+](=O)[O-])cc2)C(C(=O)c2ccc([N+](=O)[O-])cc2)C1=O` (stereo not given), the growth inhibition is 64.2%.

For `O=[N+]([O-])c1ccc(O)c(C2CCCCC2)c1`, the growth inhibition is 99.5% (active).

Consider `O=C1c2ccccc2C(=O)N1/N=C\c1ccccc1[N+](=O)[O-]`, for which the growth inhibition was -29.1%.

In the case of `CC(C)(C)C(=O)CC(=O)C(F)(F)C(F)(F)C(F)(F)F.CC(C)(C)C(=O)CC(=O)C(F)(F)C(F)(F)C(F)(F)F.CC(C)(C)C(=O)CC(=O)C(F)(F)C(F)(F)C(F)(F)F.[Gd]`, the growth inhibition was 82.7% (active).

On to `Oc1ccc(N=Nc2ccccc2)cc1`, for which the growth inhibition was 98.1% (active).

For the molecule `Cc1cc(NC(=S)SCc2ccc(F)cc2)ccc1Br`, the growth inhibition is 90.7% (active).

For the molecule `OC(CN1CCc2ccccc2C1)c1ccc2ccccc2c1` (stereo not given), the growth inhibition was 68.3%.

In the case of `O=C1C=C/C(=C(/c2ccc(O)c(O)c2)c2ccccc2S(=O)(=O)O)C=C1O`, the growth inhibition is 15.9%.

Consider `Cc1cc(N)c2cc(NC(=O)Nc3ccc4nc(C)cc(N)c4c3)ccc2n1`, for which the growth inhibition was 95.3% (active).

For the molecule `CC(=O)N/N=C1/CC[C@@]2(C)C(=CC[C@H]3C4CCC(C(C)CCCC(C)C)[C@@]4(C)CCC32)C1(C)C` (stereo not given in full), the growth inhibition was 55.1%.

As for `Cc1ncn(-c2ccccc2O)c1C`, the growth inhibition was 31.7%.

In the case of `Oc1ccc(-c2nnc(-c3ccccc3)nn2)cc1`, the growth inhibition is -52.5%.
